This passage reports Potency and viability change, negative = cytotoxic results from PubChem BioAssay (Tox21).

Records with an inconclusive call do not appear. Entries that show only a call come without a potency. Unmarked numbers belong to inactive results. Calls of active or inactive are those of the source. Calls follow the shape of the dose curve; as a rule, active = well fitted cell-killing curve with a large enough effect in the repeat runs; inconclusive = weak or mixed curves, or effect the other way; inactive = flat fitted curve, though single readings scatter.
Potency is read from the fitted curve at half-maximal effect.

The test in a line: cAMP Responsive Elements (CRE) small molecule antagonists, cell-based qHTS assay: qHTS cell viability counter screen (AID 2060913). Also: nearly all actives have a fitted effect of over 40% in size. As to conditions: CRE-bla HEK293T viability, CellTiter-Glo luminescence, 5 h; series mostly up to 92.4 µM. In short, it runs like this:
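Viability of NKH477-stimulated (0.25 uM final) CRE-bla HEK293T cells is measured by CellTiter-Glo luminescence following 3 hrs compound exposure at 37 C.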
(In general: qHTS replaces the single test concentration by a dilution series.)
For the compound `Cc1onc(-c2c(Cl)cccc2Cl)c1C(=O)Cl`, the Potency entry is “inactive”. Same read-out and setting: under `Nc1c2c(nc3ccccc13)CCCC2` stands “inactive”. Take `C[C@@H]1NC(=O)[C@@H](N)CNC(=O)[C@H](C2CCNC(N)=N2)NC(=O)/C(=C/NC(N)=O)NC(=O)[C@H](CNC(=O)C[C@@H](N)CCCN)NC1=O` (stereo not given in full): the viability change, negative = cytotoxic is -0.0663% [at 0.349 µM]. Turning to `CCCCCCCC1CCCC1=O` (stereo not given), the Potency result is “inactive”. On to `CC(C)CCCCCCOC(=O)c1ccc(C(=O)OCCCCCCC(C)C)c(C(=O)OCCCCCCC(C)C)c1`, for which the Potency entry is “inactive”. On the same count and under the same terms, under `CN(C)CCCN` stands “inactive”; under `CCCCNC(=O)NCCCC`, “inactive”; under `CCCCCCC(C)(C)S`, “inactive”. As for `On1nnc2ccccc21`, the Potency entry was “inactive”. Same read-out and setting: the value for `NS(=O)(=O)c1cc2c(cc1Cl)CN(C1CCCCC1)C2=O` was “inactive”. The same measure, in the same setting: under `C=COCCCC` stands “inactive”. With `CN(C)C(=O)NC1(c2ccccc2)CCN(CCC[C@]2(c3ccc(Cl)c(Cl)c3)CCCN(C(=O)c3ccccc3)C2)CC1`, the viability change, negative = cytotoxic is -0.11% [at 18.9 µM]. Regarding `O=C(O)c1ccc(OCCN2CCCCC2)cc1`, the Potency result was “inactive”. As for `CCCCOC(=O)CCS`, the Potency result is “inactive”. The same measure, in the same setting: under `NC1CCN(c2cccc(Cl)n2)CC1` stands “inactive”; under `O=C1C(=O)c2ccccc2C(O)=C1C1CCC(c2ccc(Cl)cc2)CC1` (stereo not given), “inactive”; under `CCCC[P+](C)(CCCC)CCCC`, “inactive”. For `Cc1nc2n(c(=O)c1CCN1CCC(C(=O)c3ccc(F)cc3)CC1)CCS2`, the Potency result is “inactive”. Turning to `Nc1ccc(S(=O)(=O)Nc2cnc3ccccc3n2)cc1`, the Potency result is “inactive”. On the same count and under the same terms, under `CCCCC(CC)COC(=O)c1ccccc1C(=O)O` (stereo not given) stands “inactive”. Regarding `CN(C)CCN(Cc1ccccc1)c1ccccn1`, the Potency entry was “inactive”. For `O=Cc1ccc(Cl)c(Cl)c1`, the Potency entry is “inactive”. `Cn1c(N)nc2nc[nH]c2c1=O`: the Potency entry is “inactive”. With `CC(NC(CCc1ccccc1)C(=O)O)C(=O)N1C(=O)N(C)CC1C(=O)O` (stereo not given), the Potency entry was “inactive”. On the same count and under the same terms, under `COCCOC(=O)C1=C(C)NC(C)=C(C(=O)OC/C=C/c2ccccc2)C1c1cccc([N+](=O)[O-])c1` (stereo not given) stands “inactive”; under `Cc1c(Cl)cccc1Cl`, “inactive”; under `CCCCC/C=C\C=C\C(=O)OCC`, “inactive”. On the same count and under the same terms, under `CNC(=S)NC` stands “inactive”; under `COC(=O)[C@H]1[C@H]2C[C@@H]3c4[nH]c5cc(OC)ccc5c4CCN3C[C@H]2C[C@@H](OC(=O)COc2ccc(OC)cc2)[C@@H]1OC`, “inactive”. Same read-out and setting: under `ClC(c1ccccc1)(c1ccccc1)c1ccccc1` stands “inactive”. Regarding `CO[C@H]1O[C@H](CO)[C@@H](O)[C@H](O)[C@H]1O`, the Potency result was “inactive”. As to `COC(=O)c1ccccc1O`, the Potency result was “inactive”. Still for that read-out and setting: under `O=C(O)c1ccccc1[N+](=O)[O-]` stands “inactive”; under `COc1nc(N)nc2nc[nH]c12`, “inactive”; under `CCO[Si](CCCN)(OCC)OCC`, “inactive”. On the same count and under the same terms, under `CCCC(=O)OCCc1ccccc1` stands “inactive”; under `C=C1C(CCl)(CCl)C2(Cl)C(Cl)C(Cl)C1(Cl)C2(Cl)Cl` (stereo not given), 60.4 µM (active); under `O=C1c2ccccc2C(=O)c2c(Cl)cccc21`, “inactive”.

On to `Cc1cccc(Cl)c1`, for which the Potency entry is “inactive”.

Turning to `COCc1ccc(COC)cc1`, the Potency entry was “inactive”.
